Screening data deposited in PubChem by Sanford-Burnham Center for Chemical Genomics.
CYP2C9 activ = human CYP2C9 activators, primary screen, biochemical, luminescence; Cytochrome P450 2C9 (Homo sapiens), P11712; recombinant CYP2C9, luciferin-H conversion; hits give high values; factor 1 = untreated enzyme, 0 = blocked; activation factor at 5 µM; actives 1.4% (n = 96,000); AID 1024, 2008;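 active = activation factor of 2 or more for CYP2C9 at a 5 µM dose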;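 also: 0 = sulfaphenazole-blocked wells and 1 = vehicle-only wells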
Target sequence (P11712 whole entry, looked up): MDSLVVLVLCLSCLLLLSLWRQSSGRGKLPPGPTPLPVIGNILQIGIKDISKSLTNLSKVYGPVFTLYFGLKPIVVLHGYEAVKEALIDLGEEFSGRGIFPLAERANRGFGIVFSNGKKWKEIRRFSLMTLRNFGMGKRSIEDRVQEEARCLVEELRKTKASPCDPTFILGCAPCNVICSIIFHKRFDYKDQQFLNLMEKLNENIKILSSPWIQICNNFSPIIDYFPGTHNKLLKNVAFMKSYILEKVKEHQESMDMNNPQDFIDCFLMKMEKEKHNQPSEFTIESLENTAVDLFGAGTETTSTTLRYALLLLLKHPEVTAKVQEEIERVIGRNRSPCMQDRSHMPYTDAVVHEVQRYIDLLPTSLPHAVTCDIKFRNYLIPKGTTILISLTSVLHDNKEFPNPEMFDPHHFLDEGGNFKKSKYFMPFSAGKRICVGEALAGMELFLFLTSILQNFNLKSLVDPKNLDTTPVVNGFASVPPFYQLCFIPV
CYP2C9 inhib = blockers of cytochrome P450 2C9 activity – biochemical, luminescence, ADME assay, primary screen; P11712; CYP2C9 Supersomes, luciferin-H conversion; actives 20% (n = 96,000); inhibition, % at 5 µM;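 active = blocking of liver enzyme CYP2C9 beyond about 50% at 5 µM, limit read from the data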
CYP2C19 inh = blockers of cytochrome P450 2C19 activity – biochemical, luminescence, ADME assay, primary screen. P33261. CYP2C19 Supersomes, luciferin-H EGE luminescence, 30 min. inhibition, % at 5 µM. actives 21% (n = 96,000). AID 778, 2007;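 active = CYP2C19 inhibition above a set limit at 5 µM in the primary screen, cut at about 50% in these data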;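 also: plate controls were negative control wells for no effect and 2.5 mM tranylcypromine positive control for full effect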
CYP2C19 act = human CYP2C19 activators, primary screen, biochemical, luminescence. Cytochrome P450 2C19 (Homo sapiens), P33261. recombinant CYP2C19, luciferin-H EGE luminescence; hits give high values; 0 = fully inhibited enzyme, 1 = untreated enzyme. activation factor at 5 µM. 96,000 tested, under 10 active;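 active = activation factor of at least 2 at 5 µM in the primary screen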;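 also: 0 = wells with 2.5 mM tranylcypromine and 1 = vehicle-only wells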
PLAP activator = PLAP enzyme activators, biochemical, luminescence, HTS | purified PLAP enzyme, luminescent substrate read-out; hits give high values | activation fold at 20 µM | actives 1.2% (n = 96,000); in the data active = activation fold above about 2
An asterisk follows results filed as active. Shown are actives, neighbours in structure and some others; about 31% of the full set was active somewhere.

SMILES	CYP2C9 activ	CYP2C9 inhib	CYP2C19 inh	CYP2C19 act	PLAP activator
O=C(Cn1c(=O)c2c(ncn2Cc2ccccc2)n(Cc2ccccc2)c1=O)N1CCCC1	0.5	49.2	67.0*	0.3	1.4
CCOC(=O)CCCCC(=O)c1[nH]c(=O)[nH]c1CSc1nc(C)cc(C)n1	0.7	26.7	12.8	0.9	2*
COc1cccc2cc(C(=O)CC3(O)C(=O)N(Cc4ccccc4)c4ccccc43)c(=O)oc12 (centres undefined)	1	2.4	3.2	1	1
CC(C)CCn1c(SCCc2ccccc2)nc2c1c(=O)[nH]c(=O)n2C	0.1	92.8*	50.4*	0.5	0.9
O=C(c1cc(Cl)ccc1Cl)N1CCN(c2ccccn2)CC1	0.1	92.1*	94.1*	0.1	1.1
CC(=O)c1c(COC(=O)c2ccco2)nc2ccccc2[n+]1[O-]	0.4	63.3*	60.1*	0.4	1
N#CCSc1nc2c(c(C3CC=CCC3)c1C#N)CCC2 (centres undefined)	1	4.1	16.7	0.8	0.9
COc1ccc(OC)c(S(=O)(=O)N2CCC(C(=O)Nc3cccc(C)c3C)CC2)c1	2.5*	-153.9	10.0	0.9	0.9
CCCCc1nc2sc3c(SCC(=O)NCc4ccco4)ncnc3c2c2c1CCC2	0.2	81.8*	58.5*	0.4	1.4
CCOc1ccc(CN2CCN(C(=O)c3ccccc3)CC2)cc1	1.1	-9.4	-10.0	1.1	1.2
N/C(COc1ccc(C(=O)O)cc1)=N\O	1.1	-14.9	-17.9	1.2	1.1
O=C(O)c1cccc(CSc2nnc(Cc3ccccc3)o2)c1	0.9	6.0	-3.3	1	1.3
CCOC(=O)c1c(C)c(C(=O)NCCCOC(C)C)c(C)n1C	1.5	-48.5	39.9	0.6	1.1
Clc1ccc(CSc2nnc(/C=C/c3ccccc3)o2)cc1	0.9	14.1	8.9	0.9	0.8
CCN(CC)C(=O)C1CCCN(Cc2ccc(OC)c(C)c2)C1 (centres undefined)	1.1	-12.4	19.1	0.8	1.2
COc1ccc(CCNc2ncnc3[nH]ncc23)cc1OC	0.7	25.3	29.6	0.7	2*
CC(=O)Nc1ccc(S(=O)(=O)Nc2cccc(N(C)S(C)(=O)=O)c2)cc1	1.1	-10.8	-4.4	1	1.1
Cc1cccc(C(=O)N2CCN(C(=O)c3cccc(C)c3)C(C)C2)c1 (centres undefined)	0.2	77.6*	88.7*	0.1	1.3
COC(=O)c1ccc(Cn2cc(Cl)cn2)cc1	0.5	53.3*	99.2*	0	0.9
CC(=O)N1c2c(ccc3ccccc23)C(C)CC12CCCCC2 (centres undefined)	0.1	93.3*	98.0*	0	1
CCCCNc1c(N2CCN(C(=O)OCC)CC2)c(=O)c1=O	0.8	15.2	2.3	1	0.9
COc1ccccc1CC(NC(C)=O)C(=O)N1CCN(C(=O)Nc2ccccc2Cl)CC1 (centres undefined)	1.2	-16.8	-5.4	1.1	1.9
O=C(Cn1cnc2ccccc2c1=O)NC1CCCc2ccccc21 (centres undefined)	1	3.5	0.0	1	1.1
O=C(Nc1ccc2c(c1)OCO2)C1CCN(S(=O)(=O)c2cccs2)CC1	0.6	36.4	29.4	0.7	0.9
Cc1cccc(-c2c3c(=O)n(C)c(=O)n(C)c3cn2CC2CCCO2)c1 (centres undefined)	0.9	9.3	1.0	1	1.1
SMILES	CYP2C9 activ	CYP2C9 inhib	CYP2C19 inh	CYP2C19 act	PLAP activator
O=C(NCCC(=O)N1CCN(c2ncccn2)CC1)c1ccccc1	1	-4.2	-12.7	1.1	1
Cc1nccn1CC(=O)O	1	-1.3	10.8	0.9	0.9
Cc1nc2nc[nH]n2c(=O)c1NC(=O)c1c(-c2ccccc2Cl)noc1C	0.6	39.4	4.9	1	1
COc1cccc(C(C(=O)NC2CCCCC2)N(C(=O)Cc2cccs2)c2ccc(-n3cnnn3)c(OC)c2)c1 (centres undefined)	0.7	30.7	65.0*	0.3	1.3
COCCNC(=O)c1ccc2ccccc2n1	0.9	11.2	23.6	0.8	1.1
NC(=O)c1ccccc1NS(=O)(=O)c1ccc2c(c1)OCCO2	1.3	-25.4	75.9*	0.2	1
O=C(CCN1C(=O)C2C3C=CC(C3)C2C1=O)NCc1cccnc1 (centres undefined)	1.1	-8.3	98.1*	0	1.1
O=C(NC1C(=O)NNC1c1ccccc1)c1ccc(F)cc1 (centres undefined)	0.7	30.4	16.2	0.8	1.2
CS(=O)(=O)N(CC(=O)NC1CCCC1)c1cccc(F)c1	0.9	9.1	29.0	0.7	1
Cc1cc2cc(CNS(=O)(=O)c3ccccc3)ccc2n1C	0.3	74.3*	100.1*	0	1.2
CC(Sc1nc(N2CCOCC2)nc(N2CCOCC2)n1)C(=O)Nc1ccccc1 (centres undefined)	0.2	79.3*	32.0	0.7	1
CCN1CCN(C(=O)CN(c2ccccc2C)S(C)(=O)=O)CC1	1.1	-7.4	5.6	0.9	1.3
CC(C)Cc1cc(C(=O)Nc2cc(C(F)(F)F)ccc2Cl)no1	2.7*	-169.5	10.4	0.9	0.9
CCn1c(SCC(=O)c2ccccc2)nnc1-c1cccs1	0.8	16.1	68.8*	0.3	0.9
Cc1cc(C)cc(C(=O)N2CC(C)OC(C)C2)c1 (centres undefined)	0.1	88.3*	0.1	1	1
Cc1ccc(C(=O)COC(=O)C2C3C=CC(C3)C2C(=O)OCC(=O)c2ccc(C)c(C)c2)cc1C (centres undefined)	0.5	50.9*	28.8	0.7	1.1
CCCC(CCC)C(=O)Nc1cccc(C(=O)O)c1	1.1	-8.7	-5.6	1.1	1
O=C(COC(=O)CCc1c[nH]c(=O)[nH]1)Nc1cccc(Cl)c1	0.9	10.5	1.8	1	1.4
O=C(NCc1ccco1)c1cnn2c(C(F)(F)F)cc(-c3ccccc3)nc12	0.6	41.8	0.7	1	1.1
CC(=O)Nc1n[nH]c(S(=O)(=O)Cc2ccc(Cl)cc2Cl)n1	1.2	-22.5	3.7	1	1.1
Cc1[nH]nc2c1C(c1cn[nH]c1-c1ccc(F)cc1)C(C#N)=C(N)O2 (centres undefined)	0.9	13.3	15.1	0.8	1.5
C=C(C)c1cccc(C(C)(C)NC(=O)N2CCOCC2)c1	0.8	16.9	55.9*	0.4	1.1
COc1ccc(C(=O)NCc2cn3ccsc3n2)cc1OC	1.1	-13.8	-13.2	1.1	1.1
